A selection: hits, their analogues and other compounds. The true share with any hit is near 3.3%.
INS-1E GSIS act = primary screen for activators of insulin secretion dependent on glucose, INS-1E cells, GLuc reporter luminescence. INS-1E GLuc reporter insulin secretion, 2-3 h. activation, % at 16.6 µM. actives 0.61% (n = 370,000). AID 743287;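 active means lowest replicate activation of at least 40%, so every replicate reaches that level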;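 further: 0% = median of neutral control wells and 100% = median of IBMX positive control wells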
CASP6 VEID inh = caspase-6 (human) enzyme inhibition; P55212; purified caspase-6, Z-VEID-R110 cleavage fluorescence; inhibition, % at 12.5 µM; actives 0.53% (n = 350,000);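 active means mean inhibition across replicates at least about 35%, with every replicate also reaching that limit, limit read from the data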;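 further: 0% = median of neutral control wells and 100% = no fluorescence left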
FGF22 binding = FGF22 (human) thermal shift binding. Q9HCT0. AID 651658. recombinant FGF22 thermal shift, SYPRO orange fluorescence; percent of sucrose octasulfate shift, DMSO zero. activity (Tm shift, normalised), % at 9.99 µM. actives 1.5% (n = 340,000);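 active means mean Tm shift, scaled 0 neutral to 100 positive control, at about 1.3% or above, every replicate too, limit read from the data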
ERAP1 HTS inh = blocks human ERAP1 aminopeptidase activity; actives 0.15% (n = 340,000); Q9NZ08; inhibition, % at 10.7 µM; recombinant ERAP1, Leu-AMC fluorescence, 60 min; AID 652197;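 active means mean replicate inhibition of at least 30%, or all replicates individually reaching that 30% level; inactive means mean below 30% and not every replicate reaching it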;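 further: 0% = neutral control wells and 100% = L-leucinethiol positive control wells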
Target sequence (Q9NZ08 whole entry, looked up): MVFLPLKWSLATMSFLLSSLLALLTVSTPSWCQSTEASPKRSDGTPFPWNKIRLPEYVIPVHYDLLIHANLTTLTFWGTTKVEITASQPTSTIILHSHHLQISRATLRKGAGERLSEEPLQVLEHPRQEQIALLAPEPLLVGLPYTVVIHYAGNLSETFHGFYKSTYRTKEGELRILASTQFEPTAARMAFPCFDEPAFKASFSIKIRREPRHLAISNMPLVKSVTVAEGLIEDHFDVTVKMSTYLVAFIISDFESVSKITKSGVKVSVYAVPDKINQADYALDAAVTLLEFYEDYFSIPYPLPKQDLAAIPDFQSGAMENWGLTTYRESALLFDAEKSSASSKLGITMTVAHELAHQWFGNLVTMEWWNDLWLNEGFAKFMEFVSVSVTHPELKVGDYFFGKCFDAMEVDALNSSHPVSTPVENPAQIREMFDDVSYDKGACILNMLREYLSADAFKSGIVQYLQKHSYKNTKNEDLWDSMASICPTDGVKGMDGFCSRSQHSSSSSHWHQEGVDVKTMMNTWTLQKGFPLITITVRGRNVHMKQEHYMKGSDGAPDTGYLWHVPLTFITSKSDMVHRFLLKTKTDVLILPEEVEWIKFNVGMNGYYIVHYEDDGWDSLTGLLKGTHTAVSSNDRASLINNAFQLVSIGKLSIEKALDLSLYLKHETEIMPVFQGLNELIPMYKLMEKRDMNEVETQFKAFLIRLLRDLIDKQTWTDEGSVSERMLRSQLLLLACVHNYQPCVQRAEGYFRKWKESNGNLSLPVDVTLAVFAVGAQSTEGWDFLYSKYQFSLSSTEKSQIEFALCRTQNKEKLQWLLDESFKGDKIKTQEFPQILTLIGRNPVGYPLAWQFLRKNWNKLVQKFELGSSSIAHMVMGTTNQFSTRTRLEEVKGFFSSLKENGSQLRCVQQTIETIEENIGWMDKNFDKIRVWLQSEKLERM
SIRT5 block = sirtuin-5 (human) deacylase inhibition; Purified SirT5, succinyl-peptide AMC, trypsin-coupled fluorescence; inhibition, % at 15 µM; actives 1.1% (n = 330,000); in the data active means inhibition above about 15%
An asterisk follows results filed as active; x = no result shown; + = active, no number; ! = a repeat was not active.

SMILES	INS-1E GSIS act	CASP6 VEID inh	FGF22 binding	ERAP1 HTS inh	SIRT5 block
O=C(Oc1ccc(Nc2ncnc3ccccc23)cc1)c1cccnc1	0	38*	0	0	3
CCC(=O)OCCNc1cc(Sc2nccn2C)c2nonc2c1[N+](=O)[O-]	111*	x	x	x	x
COc1ccc2cc(-c3cc(C(=O)OCC(=O)NC4CCS(=O)(=O)C4)c4ccccc4n3)ccc2c1 (configuration not stated)	91*	x	x	x	x
CCOC(=O)c1nc(NCc2ccccc2C)c2ccccc2n1	4	-3	0	-3	-1
CN(C(=O)c1cc2c(=O)n3ccccc3nc2n1C)C1CCCCC1	44	-1	0	61*	-43
Cc1ccc(C(=O)c2coc3cc([N+](=O)[O-])c(O)c([N+](=O)[O-])c23)cc1	-40	48*	0	7	1
c1ccc(CN2CCC(N3CCC(N4CCCCCC4)CC3)CC2)cc1	-7	-141	x	1	32*
CCn1c(SCC(=O)NCCc2ccccc2)nnc1C(C)C	11	9	1	-1	-5
C[N+]1(CCOC(=O)C2(c3ccccc3)CCCC2)CCCCC1	3	1	0	67*	9
CS(=O)(=O)c1ccc(C(=O)OCc2nnc(-c3ccccc3)o2)cc1[N+](=O)[O-]	71*	9	42	-2	-4
COc1cccc(C(=O)Nc2ccc3c(c2)C(=O)N(C)C[C@H](OC)[C@@H](C)CN(CCc2ccccc2)[C@@H](C)CO3)c1	-43	x	0	x	18*
O=C(/C=C1\OCc2ccccc21)OCc1ccccc1	-12	17	0	3	15*
COc1cc2ccc(=O)oc2c(O[C@@H]2O[C@H](CO)[C@@H](O)[C@H](O)[C@H]2O)c1O	8	-3	0	59*	-34
COc1cc(C=O)ccc1OS(=O)(=O)c1ccc(NC(C)=O)cc1	-11	4	1.9*	0	-6
CC(C)CN(C(=O)C1CCCCC1)C1CCS(=O)(=O)C1 (configuration not stated)	41*	-1	0	3	1
CC(C)C[C@@]12C(=O)N(c3cccc(Cl)c3)C(=O)N1[C@H](c1ccc(Cl)cc1)[C@@H]1C(=O)N(C3CCCCC3)C(=O)[C@@H]12	15	-1	1.6*	0	-5
CC(C)[C@@H]1CC[C@@H](C)C[C@H]1OC(=O)C[n+]1cc(-c2ccc(Cl)cc2)n2c1CCCCC2	x	24	0	x	-1
COc1ccc2[nH]c(=O)c(CN(CC3CCCO3)S(=O)(=O)c3ccccc3)cc2c1 (configuration not stated)	-1	1	44*	5	-9
O=C(CSc1ccc(F)cc1)N1CCC(c2nc3ccccc3s2)CC1	-23	x	x	x	x
Cc1noc(C)c1S(=O)(=O)Nc1ccc2c(c1)C(=O)N([C@@H](C)CO)C[C@H](C)[C@@H](CN(C)S(=O)(=O)c1ccccc1)OCCCC[C@@H](C)O2	-17	3	0	1	3
C[C@@H]1CN([C@H](C)CO)S(=O)(=O)c2ccc(C3=CCCC3)cc2O[C@H]1CN(C)S(=O)(=O)c1ccc(F)cc1	-18	1	x	-1	4
N#Cc1c(/N=C/c2ccc(-c3ccccc3C(=O)O)o2)sc2c1CCCC2	9	57*	0	14	8
Cc1ccc(S(N)(=O)=O)c(C)c1N1CCCC1=O	7	0	44*	1	-4
CCOC(=O)c1sc(NC(=O)CSc2ncccn2)nc1C	-2	4	0	0	1
Cc1noc(C)c1S(=O)(=O)Nc1ccc2c(c1)C(=O)N([C@H](C)CO)C[C@H](C)[C@H](CN(C)Cc1ccc(C(F)(F)F)cc1)OCCCC[C@@H](C)O2	-2	3	0	0	5
SMILES	INS-1E GSIS act	CASP6 VEID inh	FGF22 binding	ERAP1 HTS inh	SIRT5 block
C[C@H](CO)N1C[C@H](C)[C@H](CN(C)Cc2ccc(F)cc2)Oc2ncc(-c3cccc(C(F)(F)F)c3)cc2C1=O	-16	4	0	4	-2
COCC(=O)N1CC2(C1)CN(Cc1cccc(OC)c1)[C@H](CO)c1c2c2ccc(OC)cc2n1C	-6	x	0	x	1
O=C1C=CC(n2cc(F)c(=O)[nH]c2=O)O1 (configuration not stated)	-10	36*	0	0	1
CCCNC(=O)[C@H]1[C@H](CO)[C@H]2Cn3c(ccc(C4=CCCC4)c3=O)[C@H]2N1CCC(F)(F)F	6	-2	0	0	-5
COc1ccc(CCNC(=O)c2cc3cccc(OC)c3oc2=O)cc1OC	x	44*	0	0	-1
O=C(NCC[C@H]1CC[C@@H](NC(=O)Nc2cc(F)ccc2F)[C@@H](CO)O1)Nc1ccc(F)cc1	-29	-87	0	0	-7
Cc1noc(C)c1NC(=O)Nc1ccc2c(c1)C(=O)N([C@@H](C)CO)C[C@@H](C)[C@@H](CN(C)S(=O)(=O)c1cn(C)cn1)OCCCC[C@@H](C)O2	15	-3	0	6	17*
CC(=O)Nc1cccc(NC(=O)Nc2ccc(F)cc2F)c1	-15	-2	0	0	-3
O=c1c2ccccc2c(/C=N/c2n[nH]c(CCCO)n2)c(O)n1-c1ccccc1Cl	-5	1	43*	-1	2
COc1ccc2c3c([nH]c2c1)[C@@H](CO)N(C(C)=O)CC31CCN(C(=O)Nc2c(C)noc2C)CC1	7	0	0	-1	-4
C[C@@H]1CN([C@@H](C)CO)C(=O)c2cc(NC(=O)c3ccncc3)ccc2O[C@@H](C)CCCCO[C@H]1CN(C)S(=O)(=O)c1cccs1	2	-5	0	1	2
Cc1cc(C(=O)NC(C)CCC(C)C)c2ccccc2n1 (configuration not stated)	56*	2	0	-4	0
CO[C@H]1CN(C)C(=O)c2ccc(NC(=O)C3CC3)cc2OC[C@@H](C)N(Cc2cccc(F)c2)C[C@H]1C	-29	x	x	x	x
Cc1nc(SCC(=O)c2cc3ccccc3oc2=O)c(C#N)c(-c2cccs2)c1C(=O)Nc1ccccc1	-15	-1	43*	3	-5
C[C@@H]1CCCCO[C@@H](CN(C)CC2CCCCC2)[C@H](C)CN([C@H](C)CO)C(=O)c2cc(NS(=O)(=O)c3cccs3)ccc2O1	-10	-1	1	-6	0
CO[C@H]1CN(C)C(=O)c2ccc(NS(=O)(=O)c3cccc(C)c3)cc2OC[C@H](C)NC[C@@H]1C	6	1	0	3	0
Cc1ccc(S(=O)(=O)N[C@@H](CO)C(=O)N[C@@H](Cc2ccc(O)cc2)C(=O)O)cc1	8	2	-1	-7	21*
CCOC(=O)N1CCN(C(=S)Nc2cc(S(=O)(=O)N3CCOCC3)ccc2Cl)CC1	-6	2	45*	4	-8
O=C(c1cc2cc(Br)ccc2s1)N1CCOCC1	0	-3	43*	5	-2
CNC(=O)C[C@@H]1CC[C@@H]2[C@H](COC[C@H](O)CN2Cc2ccncc2)O1	2	-2	0	2	-4
C[C@H](CO)N1C[C@H](C)[C@@H](CN(C)Cc2ccncc2)OCCCC[C@H](C)Oc2ccc(NC(=O)C3CCCCC3)cc2C1=O	-2	x	x	x	x
Cc1cc(C)cc(NC(=O)C2CC(=O)n3ncnc3N2)c1 (configuration not stated)	7	1	1	x	-1
C[C@H](CO)N1C[C@H](C)[C@H](CN(C)C(=O)Nc2cccc3ccccc23)Oc2c(NS(=O)(=O)c3cccs3)cccc2C1=O	-9	0	-1	-1	2

High-throughput results from PubChem.
